Assay results taken from the supplement of paper PMC12350171.
Counter-ions that a name gives are not always drawn. Unmarked numbers belong to inactive results.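 How the source made its calls: active = normalised median growth AUC below 0.1 of DMSO control; inactive = AUC 0.1 or higher.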

What was measured:
Test in all cases: growth AUC normalised to DMSO control (median) (fraction of control); higher = less growth inhibition, active = hit call of the paper
Conditions in all cases: 20 µM
[1] = tested on: P. vulgatus RND KO
Procedure, shortened: (§1)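 Area under the growth curve, calculated by the trapezoidal rule up to entry into stationary phase, was normalised to vehicle wells on the same plate. Strains had been passaged twice overnight without oxygen and then grown in mGAM in 96-well plates from OD578 0.01, each with an approved-drug library compound at 20 μM in 1% DMSO. OD578 was read hourly over 24 h in an anaerobic incubator, and the median of three biological replicates is given.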

[2] = tested on: P. vulgatus WT
Procedure, shortened: as §1

[3] = tested on: S. enterica typhimurium WT
Procedure, shortened: as §1

[4] = tested on: S. enterica typhimurium tolC KO
Procedure, shortened: as §1
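Further: active when median AUC fell below 0.1.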

| Structure (SMILES) | growth AUC normalised to DMSO control [1] | growth AUC normalised to DMSO control [2] | growth AUC normalised to DMSO control [3] | growth AUC normalised to DMSO control [4] |
| --- | --- | --- | --- | --- |
| COC(=O)C1=C(C)NC(C)=C(C(=O)O[C@H]2CCN(Cc3ccccc3)C2)[C@H]1c1cccc([N+](=O)[O-])c1 [Barnidipine Hydrochloride] | 1.1 | 1.11 | 0.998 | 0.961 |
| Cc1ccc(=O)n(-c2ccccc2)c1 [Pirfenidone] | 0.932 | 0.875 | 1 | 1 |
| Nc1nc(CC(=O)Nc2ccc(CCNC[C@H](O)c3ccccc3)cc2)cs1 [Mirabegron] | 1 | 0.989 | 0.991 | 1 |
| CC[C@@H]([C@H](C)O)n1ncn(-c2ccc(N3CCN(c4ccc(OC[C@@H]5CO[C@@](Cn6cncn6)(c6ccc(F)cc6F)C5)cc4)CC3)cc2)c1=O [Posaconazole hydrate] | 0.87 | 0.875 | 1.01 | 0.979 |
| O=C(O)CSCC(=O)NC1CCSC1=O (stereo not given) [Erdosteine] | 1.02 | 1.04 | 1 | 0.999 |
| CC(C)OC(=O)CCC/C=C\C[C@@H]1[C@@H](CC[C@@H](O)CCc2ccccc2)[C@H](O)C[C@@H]1O [Latanoprost] | 0.958 | 0.966 | 1.01 | 0.896 |
| COc1ccc(-c2ccc3cc(C(=O)O)ccc3c2)cc1C12CC3CC(CC(C3)C1)C2 [Adapalene] | 1.03 | 1 | 0.988 | 1.01 |
| NCCc1c[nH]cn1 [Histamine dihydrochloride] | 0.991 | 0.979 | 1 | 0.982 |
| NC(=O)c1cn(Cc2c(F)cccc2F)nn1 [Rufinamide] | 0.994 | 0.963 | 1 | 1 |
| CCOC(=O)C(C)(N)Cc1cc(I)c(Oc2cc(I)c(O)c(I)c2)c(I)c1 (stereo not given) [Etiroxate hydrochloride] | 0.415 | 0.571 | 1.01 | 1 |
| Cc1nc2ccccc2n1Cc1ccc(Cl)cc1 [Chlormidazole] | 0.974 | 0.95 | 0.951 | 0.833 |
| CC(C)(C)c1ccc(C(=O)CCCN2CCC(OC(c3ccccc3)c3ccccc3)CC2)cc1 [Ebastine] | 0.999 | 1.01 | 1.01 | 0.97 |
| COc1ccc(C2C(=O)c3ccccc3C2=O)cc1 [Anisindione] | 1 | 1 | 0.973 | 0.749 |
| CC(=O)OC[C@H]1O[C@@H](n2ncc(=O)[nH]c2=O)[C@H](OC(C)=O)[C@@H]1OC(C)=O [Azaribine] | 0.972 | 0.956 | 1 | 1 |
| Cn1c(NCCN(CCO)CCCc2ccc([N+](=O)[O-])cc2)cc(=O)n(C)c1=O [Nifekalant] | 1.06 | 1.03 | 1.02 | 1 |
| C[C@@H]1C[C@H]2[C@@H]3C[C@H](F)C4=CC(=O)C=C[C@]4(C)[C@@]3(F)[C@@H](O)C[C@]2(C)[C@@]1(O)C(=O)COC(=O)C(C)(C)C [Flumethasone pivalate] | 0.995 | 1 | 0.999 | 1 |
| CC1(C)S[C@@H]2[C@H](NC(=O)C(c3ccccc3)S(=O)(=O)O)C(=O)N2[C@H]1C(=O)O (stereo not given in full) [Sulbenicillin sodium salt] | 0.00728 (active) | 0.00538 (active) | 0.116 | 0.00823 (active) |
| CC(=O)OCC(=O)[C@@]1(O)CC[C@H]2[C@@H]3CCC4=CC(=O)C=C[C@]4(C)[C@@]3(F)[C@@H](O)C[C@@]21C [Isoflupredone acetate] | 1.03 | 0.986 | 1 | 0.98 |

| Structure (SMILES) | growth AUC normalised to DMSO control [1] | growth AUC normalised to DMSO control [2] | growth AUC normalised to DMSO control [3] | growth AUC normalised to DMSO control [4] |
| --- | --- | --- | --- | --- |
| Cc1cc(O)c(C(=O)N[C@@H](C(=O)N[C@@H]2C(=O)N3C(C(=O)O)=C(CSc4nnnn4C)CS[C@H]23)c2ccc(O)cc2)cn1 [Cefpiramide] | 0.0197 (active) | 0.0147 (active) | 0.121 | 0.0047 (active) |
| Cc1c(O)c(=O)ccn1C [Deferiprone] | 0.978 | 0.993 | 1 | 1 |
| CC(C)[C@H]1CC[C@H](C(=O)N[C@H](Cc2ccccc2)C(=O)O)CC1 [Nateglinide] | 0.977 | 0.999 | 0.994 | 0.968 |
| O=C(O)CCNC(=O)c1ccccc1 [Betamipron] | 1 | 1.04 | 0.998 | 0.807 |
| CCC(=O)c1ccc(O)cc1 [Paroxypropione] | 1 | 0.985 | 0.994 | 1 |
| CN1c2cc(O)c(N=NC(N)=O)cc2CC1S(=O)(=O)O (stereo not given) [Carbazochrome sodium sulfonate] | 1.01 | 1 | 1 | 0.993 |
| CO[C@@H]1[C@@H](OC(N)=O)[C@@H](O)[C@H](Oc2ccc3c(O)c(NC(=O)c4ccc(O)c(CC=C(C)C)c4)c(=O)oc3c2C)OC1(C)C [Novobiocin sodium salt] | 0.0285 (active) | 0.021 (active) | 0.999 | 0.0104 (active) |
| COc1cc(Nc2c(C#N)cnc3cc(OCCCN4CCN(C)CC4)c(OC)cc23)c(Cl)cc1Cl [Bosutinib] | 1 | 0.947 | 1 | 0.98 |
| O=C(O)c1cc(=O)c2ccccc2o1 [Chromocarb] | 0.981 | 1 | 0.998 | 1 |
| Cc1onc(-c2ccccc2)c1-c1ccc(S(N)(=O)=O)cc1 [Valdecoxib] | 0.981 | 0.993 | 1 | 0.983 |
| O=c1[nH]c(=O)n(C2CCCO2)cc1F (stereo not given) [Tegafur] | 1 | 1.01 | 1 | 0.999 |
| Cc1cc(NS(=O)(=O)c2ccc(N)cc2)nc(C)n1 [Sulfisomidine] | 1.03 | 1.03 | 1 | 0.995 |
| CN1CC(O)c2cc(N=NC(N)=O)c(O)cc21 (stereo not given) [Carbazochrome] | 0.999 | 1.01 | 0.999 | 0.952 |
| Nc1ccc(S(=O)(=O)Nc2cnc3ccccc3n2)cc1 [Sulfaquinoxaline sodium salt] | 1.01 | 1.04 | 0.985 | 1 |
| CCOC(=O)OC(C)OC1=C(C(=O)Nc2ccccn2)N(C)S(=O)(=O)c2ccccc21 (stereo not given) [Ampiroxicam] | 0.999 | 0.988 | 1 | 0.986 |
| CC[N+]1(CC)CCC(=C(c2ccccc2)c2ccccc2)C1C (stereo not given) [Prifinium Bromide] | 0.997 | 0.989 | 1 | 0.935 |
| CCOC(=O)[C@H](CCc1ccccc1)N[C@H]1CS[C@H](c2cccs2)CN(CC(=O)O)C1=O [Temocapril hydrochloride] | 1.02 | 1.03 | 1 | 1 |
